Measurements taken from PubChem BioAssay AID1159580 (chemical genetic matrix, 2015).
Screen size: about 5,500 compounds; about 2,000 (36%) were called active. Not shown: some 18% with an inconclusive outcome. No stated cut-off is given here; in the data, active means normalized growth mostly below about 0.91 (no sharp cut-off); inconclusive means no clear call, values can overlap the other calls; inactive means mostly above about 0.92. The list shows a part of the results.

Experiment: chemical genetic growth profiling, strain panel (AID 1159580);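 further: tested at 20 µM; growth read once vehicle control cultures reached saturation at 30 °C; 1 = growth at the plate median or of vehicle wells; lower values mean less growth of the strain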
Details: growth OD

Measured: normalized growth

Cn1c(=O)[nH]c2nc[nH]c2c1=O
inactive: S. cerevisiae deletion strains, locus YAL021C, strain ccr4, hits give low values 0.98 | S. cerevisiae deletion strains, locus YAL026C, strain drs2, hits give low values 1.01 | S. cerevisiae deletion strains, locus YAL030W, strain snc1, hits give low values 1 | S. cerevisiae deletion strains, locus YBL061C, strain skt5, hits give low values 0.992 | S. cerevisiae deletion strains, locus YBR009C, strain hhf1, hits give low values 0.992 | S. cerevisiae deletion strains, locus YBR021W, strain FUR4, hits give low values 1.01 | S. cerevisiae deletion strains, locus YBR023C, strain chs3, hits give low values 0.993 | S. cerevisiae deletion strains, locus YBR171W, strain sec66, hits give low values 0.972 | S. cerevisiae deletion strains, locus YBR229C, strain ROT2, hits give low values 0.995 | S. cerevisiae deletion strains, locus YBR231C, strain swc5, hits give low values 0.989 | S. cerevisiae deletion strains, locus YBR279W, strain paf1, hits give low values 1 | S. cerevisiae deletion strains, locus YCL011C, strain gbp2, hits give low values 0.996 | S. cerevisiae deletion strains, locus YCL016C, strain dcc1, hits give low values 0.994 | S. cerevisiae deletion strains, locus YCL029C, strain bik1, hits give low values 0.992 | S. cerevisiae deletion strains, locus YCL061C, strain MRC1, hits give low values 0.999 | S. cerevisiae deletion strains, locus YCL069W, strain vba3, hits give low values 0.993 | S. cerevisiae deletion strains, locus YCR088W, strain abp1, hits give low values 1.01 | S. cerevisiae deletion strains, locus YDL005C, strain med2, hits give low values 0.993 | S. cerevisiae deletion strains, locus YDL035C, strain GPR1, hits give low values 1.01 | S. cerevisiae deletion strains, locus YDL040C, strain nat1, hits give low values 0.987 | S. cerevisiae deletion strains, locus YDL074C, strain BRE1, hits give low values 1.04 | S. cerevisiae deletion strains, locus YDL101C, strain DUN1, hits give low values 1.01 | S. cerevisiae deletion strains, locus YDL134C, strain PPH21, hits give low values 1 | S. cerevisiae deletion strains, locus YDL185W, strain tfp1, hits give low values 1.01 | S. cerevisiae deletion strains, locus YDL192W, strain arf1, hits give low values 0.985 | S. cerevisiae deletion strains, locus YDR001C, strain nth1, hits give low values 1 | S. cerevisiae deletion strains, locus YDR069C, strain doa4, hits give low values 1 | S. cerevisiae deletion strains, locus YDR101C, strain arx1, hits give low values 0.995 | S. cerevisiae deletion strains, locus YDR137W, strain rgp1, hits give low values 0.976 | S. cerevisiae deletion strains, locus YDR159W, strain sac3, hits give low values 1.01 | S. cerevisiae deletion strains, locus YDR162C, strain NBP2, hits give low values 1.03 | S. cerevisiae deletion strains, locus YDR195W, strain ref2 0.966 | S. cerevisiae deletion strains, locus YDR297W, strain sur2, hits give low values 1 | S. cerevisiae deletion strains, locus YDR318W, strain mcm21, hits give low values 0.994 | S. cerevisiae deletion strains, locus YDR334W, strain swr1, hits give low values 0.998 | S. cerevisiae deletion strains, locus YDR335W, strain msn5, hits give low values 0.987 | S. cerevisiae deletion strains, locus YDR388W, hits give low values 0.994 | S. cerevisiae deletion strains, locus YDR392W, strain spt3, hits give low values 0.972 | S. cerevisiae deletion strains, locus YDR502C, strain sam2, hits give low values 0.997 | S. cerevisiae deletion strains, locus YEL003W, strain gim4, hits give low values 1.01 | S. cerevisiae deletion strains, locus YEL037C, strain rad23, hits give low values 0.992 | S. cerevisiae deletion strains, locus YEL061C, strain CIN8 (second series), hits give low values 0.995 | S. cerevisiae deletion strains, locus YEL061C, strain CIN8, hits give low values 1 | S. cerevisiae deletion strains, locus YER015W, strain faa2, hits give low values 1.01 | S. cerevisiae deletion strains, locus YER016W, strain bim1, hits give low values 0.993 | S. cerevisiae deletion strains, locus YER110C, hits give low values 1 | S. cerevisiae deletion strains, locus YER111C, strain swi4, hits give low values 0.99 | S. cerevisiae deletion strains, locus YER155C, strain BEM2 (second series), hits give low values 0.992 | S. cerevisiae deletion strains, locus YER155C, strain BEM2, hits give low values 1.01 | S. cerevisiae deletion strains, locus YER167W, strain BCK2, hits give low values 0.997 | S. cerevisiae deletion strains, locus YFR010W, strain ubp6, hits give low values 1.01 | S. cerevisiae deletion strains, locus YGL078C, strain dbp3, hits give low values 1.01 | S. cerevisiae deletion strains, locus YGL086W, strain mad1, hits give low values 1.01 | S. cerevisiae deletion strains, locus YGL167C, strain pmr1, hits give low values 1 | S. cerevisiae deletion strains, locus YGL173C, strain kem1, hits give low values 1.02 | S. cerevisiae deletion strains, locus YGL227W, strain vid30, hits give low values 1 | S. cerevisiae deletion strains, locus YGL240W, strain doc1, hits give low values 1.01 | S. cerevisiae deletion strains, locus YGL248W, strain PDE1, hits give low values 0.996 | S. cerevisiae deletion strains, locus YGL253W, strain hxk2, hits give low values 1 | S. cerevisiae deletion strains, locus YGR078C, strain PAC10, hits give low values 1.01 | S. cerevisiae deletion strains, locus YGR135W, strain pre9, hits give low values 1.01 | S. cerevisiae deletion strains, locus YGR252W, strain gcn5, hits give low values 1.01 | S. cerevisiae deletion strains, locus YHR013C, strain ard1, hits give low values 0.989 | S. cerevisiae deletion strains, locus YHR027C, strain rpn1, hits give low values 1.02 | S. cerevisiae deletion strains, locus YHR030C, strain SLT2, hits give low values 1.02 | S. cerevisiae deletion strains, locus YHR079C, strain IRE1 (second series), hits give low values 1 | S. cerevisiae deletion strains, locus YHR094C, strain hxt1, hits give low values 0.993 | S. cerevisiae deletion strains, locus YHR129C, strain ARP1, hits give low values 1 | S. cerevisiae deletion strains, locus YHR142W, strain chs7, hits give low values 0.997 | S. cerevisiae deletion strains, locus YHR200W, strain rpn10, hits give low values 0.983 | S. cerevisiae deletion strains, locus YIL066C, strain RNR3, hits give low values 1.01 | S. cerevisiae deletion strains, locus YIL073C, strain SPO22, hits give low values 1.03 | S. cerevisiae deletion strains, locus YIL125W, strain kgd1, hits give low values 1 | S. cerevisiae deletion strains, locus YIR030C, strain dcg1, hits give low values 0.995 | S. cerevisiae deletion strains, locus YJL092W, strain hpr5, hits give low values 1 | S. cerevisiae deletion strains, locus YJL095W, strain BCK1 (second series), hits give low values 0.997 | S. cerevisiae deletion strains, locus YJL095W, strain BCK1, hits give low values 1.03 | S. cerevisiae deletion strains, locus YJL115W, strain asf1, hits give low values 1.01 | S. cerevisiae deletion strains, locus YJL129C, strain trk1, hits give low values 1.01 | S. cerevisiae deletion strains, locus YJL134W, strain LCB3, hits give low values 1.01 | S. cerevisiae deletion strains, locus YJL154C, strain vps35, hits give low values 0.997 | S. cerevisiae deletion strains, locus YJL164C, strain tpk1, hits give low values 0.981 | S. cerevisiae deletion strains, locus YJL166W, strain qcr8, hits give low values 0.995 | S. cerevisiae deletion strains, locus YJL168C, strain set2, hits give low values 0.994 | S. cerevisiae deletion strains, locus YJL187C, strain SWE1 (second series), hits give low values 1.01 | S. cerevisiae deletion strains, locus YJL187C, strain SWE1, hits give low values 1 | S. cerevisiae deletion strains, locus YJR043C, strain POL32, hits give low values 1.03 | S. cerevisiae deletion strains, locus YJR075W, strain HOC1, hits give low values 1.01 | S. cerevisiae deletion strains, locus YKL068W, hits give low values 1 | S. cerevisiae deletion strains, locus YKL085W, strain MDH1 (second series), hits give low values 1.02 | S. cerevisiae deletion strains, locus YKL085W, strain MDH1, hits give low values 1.02 | S. cerevisiae deletion strains, locus YKL160W, strain elf1, hits give low values 0.978 | S. cerevisiae deletion strains, locus YKL190W, strain CNB1, hits give low values 1.02 | S. cerevisiae deletion strains, locus YKR001C, strain vps1, hits give low values 1.01 | S. cerevisiae deletion strains, locus YKR026C, strain gcn3, hits give low values 0.999 | S. cerevisiae deletion strains, locus YKR091W, strain srl3, hits give low values 0.997 | S. cerevisiae deletion strains, locus YLL001W, strain dnm1, hits give low values 0.977 | S. cerevisiae deletion strains, locus YLL026W, hits give low values 1 | S. cerevisiae deletion strains, locus YLL041C, strain sdh2, hits give low values 0.999 | S. cerevisiae deletion strains, locus YLR027C, strain aat2, hits give low values 0.991 | S. cerevisiae deletion strains, locus YLR039C, strain RIC1, hits give low values 1.03 | S. cerevisiae deletion strains, locus YLR058C, strain SHM2, hits give low values 1.01 | S. cerevisiae deletion strains, locus YLR102C, strain apc9, hits give low values 1.01 | S. cerevisiae deletion strains, locus YLR221C, strain rsa3, hits give low values 1.01 | S. cerevisiae deletion strains, locus YLR258W, strain gsy2, hits give low values 1.01 | S. cerevisiae deletion strains, locus YLR262C, strain YPT6 (second series), hits give low values 0.979 | S. cerevisiae deletion strains, locus YLR262C, strain YPT6, hits give low values 1.04 | S. cerevisiae deletion strains, locus YLR268W, strain sec22, hits give low values 1.01 | S. cerevisiae deletion strains, locus YLR320W, strain mms22, hits give low values 1 | S. cerevisiae deletion strains, locus YLR330W, strain CHS5, hits give low values 1 | S. cerevisiae deletion strains, locus YLR342W, strain FKS1 (second series), hits give low values 1.01 | S. cerevisiae deletion strains, locus YLR342W, strain FKS1, hits give low values 1 | S. cerevisiae deletion strains, locus YLR357W, strain rsc2, hits give low values 0.977 | S. cerevisiae deletion strains, locus YLR370C, strain arc18, hits give low values 0.999 | S. cerevisiae deletion strains, locus YLR371W, strain rom2, hits give low values 1 | S. cerevisiae deletion strains, locus YLR384C, strain iki3, hits give low values 1 | S. cerevisiae deletion strains, locus YLR418C, strain cdc73, hits give low values 1.01 | S. cerevisiae deletion strains, locus YML016C, strain PPZ1, hits give low values 1 | S. cerevisiae deletion strains, locus YML032C, strain rad52, hits give low values 0.991 | S. cerevisiae deletion strains, locus YML120C, strain ndi1, hits give low values 1 | S. cerevisiae deletion strains, locus YML124C, strain tub3, hits give low values 0.996 | S. cerevisiae deletion strains, locus YMR058W, strain fet3, hits give low values 1.01 | S. cerevisiae deletion strains, locus YMR078C, strain ctf18, hits give low values 0.996 | S. cerevisiae deletion strains, locus YMR125W, strain sto1, hits give low values 0.998 | S. cerevisiae deletion strains, locus YMR129W, hits give low values 1 | S. cerevisiae deletion strains, locus YMR205C, strain PFK2, hits give low values 0.998 | S. cerevisiae deletion strains, locus YMR223W, strain ubp8, hits give low values 0.991 | S. cerevisiae deletion strains, locus YMR231W, strain pep5, hits give low values 0.967 | S. cerevisiae deletion strains, locus YMR307W, strain GAS1, hits give low values 1.05 | S. cerevisiae deletion strains, locus YNL067W, strain RPL9B, hits give low values 1.02 | S. cerevisiae deletion strains, locus YNL071W, strain lat1, hits give low values 1 | S. cerevisiae deletion strains, locus YNL153C, strain GIM3, hits give low values 0.998 | S. cerevisiae deletion strains, locus YNL209W, strain ssb2, hits give low values 0.998 | S. cerevisiae deletion strains, locus YNL233W, strain BNI4, hits give low values 1.01 | S. cerevisiae deletion strains, locus YNL248C, strain rpa49, hits give low values 1.01 | S. cerevisiae deletion strains, locus YNL250W, strain rad50, hits give low values 0.994 | S. cerevisiae deletion strains, locus YNL271C, strain bni1, hits give low values 1 | S. cerevisiae deletion strains, locus YNL298W, strain CLA4, hits give low values 0.999 | S. cerevisiae deletion strains, locus YNL307C, strain MCK1, hits give low values 1 | S. cerevisiae deletion strains, locus YNL322C, strain KRE1 (second series), hits give low values 1.01 | S. cerevisiae deletion strains, locus YNL322C, strain KRE1, hits give low values 1.01 | S. cerevisiae deletion strains, locus YNR049C, strain mso1, hits give low values 1.02 | S. cerevisiae deletion strains, locus YNR052C, strain pop2, hits give low values 0.996 | S. cerevisiae deletion strains, locus YOL012C, strain htz1 0.704 | S. cerevisiae deletion strains, locus YOL147C, strain pex11, hits give low values 1.01 | S. cerevisiae deletion strains, locus YOR001W, strain rrp6, hits give low values 1.02 | S. cerevisiae deletion strains, locus YOR061W, strain CKA2, hits give low values 1.01 | S. cerevisiae deletion strains, locus YOR069W, strain VPS5, hits give low values 1.01 | S. cerevisiae deletion strains, locus YOR070C, strain gyp1, hits give low values 1 | S. cerevisiae deletion strains, locus YOR080W, strain dia2, hits give low values 1.01 | S. cerevisiae deletion strains, locus YOR083W, strain WHI5, hits give low values 0.975 | S. cerevisiae deletion strains, locus YOR106W, strain vam3, hits give low values 1 | S. cerevisiae deletion strains, locus YOR136W, strain idh2, hits give low values 0.998 | S. cerevisiae deletion strains, locus YOR144C, strain elg1, hits give low values 0.996 | S. cerevisiae deletion strains, locus YOR184W, strain ser1, hits give low values 1.02 | S. cerevisiae deletion strains, locus YOR265W, strain rbl2, hits give low values 0.994 | S. cerevisiae deletion strains, locus YOR270C, strain vph1, hits give low values 1 | S. cerevisiae deletion strains, locus YOR290C, strain snf2, hits give low values 0.961 | S. cerevisiae deletion strains, locus YOR316C, strain cot1, hits give low values 0.992 | S. cerevisiae deletion strains, locus YPL051W, strain arl3, hits give low values 0.97 | S. cerevisiae deletion strains, locus YPL078C, strain atp4, hits give low values 0.97 | S. cerevisiae deletion strains, locus YPL106C, strain sse1, hits give low values 0.994 | S. cerevisiae deletion strains, locus YPL240C, strain hsp82, hits give low values 0.999 | S. cerevisiae deletion strains, locus YPL241C, strain CIN2, hits give low values 1.01 | S. cerevisiae deletion strains, locus YPR119W, strain clb2, hits give low values 0.995 | S. cerevisiae deletion strains, locus YPR141C, strain kar3, hits give low values 0.997 | S. cerevisiae deletion strains, locus YPR163C, strain tif3, hits give low values 0.988 | S. cerevisiae deletion strains, locus YPR167C, strain met16, hits give low values 0.997 | S. cerevisiae deletion strains, strain wtn01, hits give low values 1.02 | S. cerevisiae strains, strain wild type, hits give low values 1.01
